Consider 31 compounds from PubChem BioAssay (Tox21).

Results filed as inconclusive are left out. Active and inactive are the calls of the source. Unless noted, calls come from the whole dose curve; as a rule, active = well fitted curve in the direction sought with a large enough effect in the repeat runs; inconclusive = weak or mixed curves; inactive = no such curve, though single readings can be large; an effect the other way counts as inactive or inconclusive.

Test [1] can be described thus: qHTS assay to identify small molecule agonists of the androgen receptor (AR) signaling pathway in the presence of an antagonist - cell viability counter screen (AID 1259379). Note: nearly all actives have a fitted effect of over 25% in size. Note: potency is the fitted concentration of half-maximal effect. A digest of the protocol: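 MDA-kb2 cells (MMTV-luciferase, AR/GR), 3,000/well, 5 h attachment, then 3.0 µM nilutamide (final) and compounds at 15 concentrations. Viability by CellTiter-Fluor fluorescence after 16 h at 37 °C, 0% CO2, in the reporter wells.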

The nature of test [2]: qHTS assay to identify small molecule agonists of the estrogen receptor beta (ER-beta) signaling pathway - cell viability counter screen (AID 1259380). Note: nearly all actives have a fitted effect of over 30% in size. Note: potency is the fitted concentration of half-maximal effect. A digest of the protocol:
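ER-beta-UAS-bla HEK293T cells in medium with 2% charcoal-stripped FBS, pre-incubated 6 hr, then treated 16 hr at 37C. Cytotoxicity read in the same wells by CellTiter-Glo luminescence after 30 min at room temperature.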
On the technique in general: Quantitative high-throughput screening tests each substance at several concentrations.

Test [3] deals with Androgen receptor (Homo sapiens) (UniProt P10275). Briefly: qHTS assay to identify small molecule agonists of the androgen receptor (AR) signaling pathway in the presence of an antagonist (AID 1259381; calls by dose curve; note: nearly all actives have a fitted effect of over 15% in size). A digest of the protocol:
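MDA-kb2 cells carrying MMTV-luciferase (AR/GR responsive), 3,000 cells/well, co-treated with 3.0 uM nilutamide final. Compounds at 15 concentrations, 16 hr at 37C without CO2. Luciferase luminescence read after 30 min with ONE-Glo.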

Test [4] can be described thus: qHTS assay to identify small molecule antagonists of the estrogen receptor beta (ER-beta) signaling pathway - cell viability counter screen (AID 1259382).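 Note: HEK293T cells carrying ER-beta-UAS-bla reporter stimulated with estradiol; series mostly up to about 92 µM; nearly all actives have a fitted effect of over 55% in size.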 Put shortly:
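ER-beta-UAS-bla HEK293T cells in 2% charcoal-stripped FBS medium, treated with compound plus 1 nM 17-beta-estradiol for 16 h at 37C. Viability read by CellTiter-Glo luminescence after 30 min at room temperature in the same wells.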

Test [5] addresses Estrogen receptor (Homo sapiens) (UniProt P03372). Briefly: qHTS assay to identify small molecule agonists of the estrogen receptor alpha (ER-alpha) signaling pathway in the presence of an antagonist (AID 1259383; calls by dose curve; note: top concentration of the series differs between compounds; nearly all actives have a fitted effect of over 15% in size). A digest of the protocol:
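VM7Luc4E2 cells express endogenous full-length ER-alpha with an ERE-luciferase reporter and were hormone-deprived for 5 days. Compounds at 15 concentrations were added with 10.0nM ICI-182,780 for 22hr at 37C. Luminescence was read with ONE-Glo.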

The nature of test [6]: qHTS assay to identify small molecule agonists of the estrogen receptor alpha (ER-alpha) signaling pathway in the presence of an antagonist - cell viability counter screen (AID 1259386).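 Note: cells exposed to compounds for 22 h at 37 °C before the viability read; nearly all actives have a fitted effect of over 30% in size.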 Note: potency is the fitted concentration of half-maximal effect. A digest of the protocol:
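Cell viability in VM7Luc4E2 cells (endogenous full-length ER-alpha) measured by CellTiter-Fluor fluorescence in the same wells as the luciferase screen. Cells pre-cultured 5 days in charcoal-stripped serum, then treated 22 h with compounds at 15 concentrations plus 10.0nM ICI-182,780.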

Test [7] is described as follows: qHTS assay to identify small molecule agonists or antagonists of the thyroid stimulating hormone receptor (TSHR) signaling pathway - wild type cell line counter screen (AID 1259384; calls by dose curve). Put shortly: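 Counter screen in untransfected Hek293: compounds (15-point titration, triplicate) plus phosphodiesterase inhibitor Ro20-1724 added after 18 h plating; 30 min RT. Intracellular cAMP via competitive d2/cryptate immunoassay, 1 h incubation.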

For test [8], the target named is Thyrotropin receptor (Homo sapiens) (UniProt P16473). As to the kind of experiment: qHTS assay to identify small molecule antagonists of the thyroid stimulating hormone receptor (TSHR) signaling pathway (AID 1259385; calls by dose curve; note: nearly all actives have a fitted effect of over 20% in size). A digest of the protocol:
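Antagonist mode: compound-treated TSHR-expressing HEK293 cells were stimulated with 1.5 ng/mL TSH (final) in presence of Ro20-1724 for 30 min at RT. HTRF cAMP detection after 1 h; each compound tested at 15 concentrations, triplicate.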

Chain of Estrogen receptor (Homo sapiens) (P03372 whole entry, looked up): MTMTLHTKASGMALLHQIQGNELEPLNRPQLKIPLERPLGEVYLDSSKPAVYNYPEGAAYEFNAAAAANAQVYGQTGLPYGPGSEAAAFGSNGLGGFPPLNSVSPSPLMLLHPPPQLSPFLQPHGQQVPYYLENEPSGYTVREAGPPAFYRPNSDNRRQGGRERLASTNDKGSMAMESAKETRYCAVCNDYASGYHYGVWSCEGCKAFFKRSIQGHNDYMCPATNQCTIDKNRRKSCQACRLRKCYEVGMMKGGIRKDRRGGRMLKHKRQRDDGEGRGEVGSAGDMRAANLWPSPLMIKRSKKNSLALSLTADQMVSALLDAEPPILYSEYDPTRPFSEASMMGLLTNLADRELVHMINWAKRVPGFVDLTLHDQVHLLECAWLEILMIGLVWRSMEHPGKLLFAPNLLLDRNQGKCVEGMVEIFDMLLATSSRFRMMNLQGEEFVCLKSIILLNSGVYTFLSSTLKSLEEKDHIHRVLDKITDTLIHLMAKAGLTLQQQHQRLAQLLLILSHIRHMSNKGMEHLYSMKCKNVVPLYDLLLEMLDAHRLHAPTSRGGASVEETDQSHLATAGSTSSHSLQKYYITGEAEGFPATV
Chain of Thyrotropin receptor (Homo sapiens) (P16473 whole entry, looked up): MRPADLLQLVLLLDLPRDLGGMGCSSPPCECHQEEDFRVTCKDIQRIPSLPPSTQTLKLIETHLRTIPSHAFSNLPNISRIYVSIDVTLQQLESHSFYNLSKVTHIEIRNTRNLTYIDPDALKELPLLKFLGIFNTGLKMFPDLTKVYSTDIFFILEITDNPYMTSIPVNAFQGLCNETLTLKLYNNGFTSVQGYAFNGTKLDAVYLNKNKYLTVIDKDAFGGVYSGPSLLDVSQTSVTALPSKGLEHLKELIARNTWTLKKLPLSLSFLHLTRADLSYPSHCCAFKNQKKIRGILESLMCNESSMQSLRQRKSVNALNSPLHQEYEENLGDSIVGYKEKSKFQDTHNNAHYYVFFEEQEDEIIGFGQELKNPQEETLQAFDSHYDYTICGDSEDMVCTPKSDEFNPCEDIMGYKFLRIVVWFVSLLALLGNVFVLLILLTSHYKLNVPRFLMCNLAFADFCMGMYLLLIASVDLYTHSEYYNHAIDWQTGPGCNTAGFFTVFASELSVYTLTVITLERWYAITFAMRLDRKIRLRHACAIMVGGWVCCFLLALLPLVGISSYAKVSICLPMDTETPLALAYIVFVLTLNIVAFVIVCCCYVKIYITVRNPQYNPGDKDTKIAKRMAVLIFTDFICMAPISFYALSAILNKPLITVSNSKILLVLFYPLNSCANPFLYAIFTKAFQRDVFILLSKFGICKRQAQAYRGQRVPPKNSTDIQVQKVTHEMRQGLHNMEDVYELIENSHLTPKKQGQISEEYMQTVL
Chain of Androgen receptor (Homo sapiens) (P10275 whole entry, looked up): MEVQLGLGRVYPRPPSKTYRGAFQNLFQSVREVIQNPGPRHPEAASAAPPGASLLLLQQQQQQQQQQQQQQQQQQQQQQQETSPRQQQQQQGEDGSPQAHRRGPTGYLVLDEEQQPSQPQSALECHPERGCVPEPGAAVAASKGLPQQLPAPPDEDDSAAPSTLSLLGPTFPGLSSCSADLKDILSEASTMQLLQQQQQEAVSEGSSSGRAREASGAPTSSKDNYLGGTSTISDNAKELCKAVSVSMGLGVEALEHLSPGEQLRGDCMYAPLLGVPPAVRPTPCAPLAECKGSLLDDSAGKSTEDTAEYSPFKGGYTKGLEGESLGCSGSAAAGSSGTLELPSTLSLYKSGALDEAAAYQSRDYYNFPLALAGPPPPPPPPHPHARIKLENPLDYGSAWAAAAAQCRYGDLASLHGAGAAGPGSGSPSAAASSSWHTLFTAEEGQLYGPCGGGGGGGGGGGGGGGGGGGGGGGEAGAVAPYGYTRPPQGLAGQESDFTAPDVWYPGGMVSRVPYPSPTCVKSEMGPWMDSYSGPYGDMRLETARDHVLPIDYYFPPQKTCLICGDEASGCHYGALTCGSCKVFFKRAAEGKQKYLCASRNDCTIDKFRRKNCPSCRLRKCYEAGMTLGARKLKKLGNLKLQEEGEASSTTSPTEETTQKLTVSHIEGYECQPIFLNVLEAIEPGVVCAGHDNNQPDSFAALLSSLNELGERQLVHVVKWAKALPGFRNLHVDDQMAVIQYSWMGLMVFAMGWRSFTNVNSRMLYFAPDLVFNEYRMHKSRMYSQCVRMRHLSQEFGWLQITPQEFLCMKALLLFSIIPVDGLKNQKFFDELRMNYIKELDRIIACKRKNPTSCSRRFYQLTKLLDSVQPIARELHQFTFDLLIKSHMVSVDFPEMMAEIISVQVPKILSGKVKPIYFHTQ

For `O=C1c2ccccc2C(=O)N1CCl`, the Potency result in test [1], in test [2], in test [3] and in test [6] was “inactive” in each case. Also, the result in test [4] and in test [5] was inactive.
Consider `CC(C(=O)O)c1ccc2c(c1)CC(=O)c1ccccc1S2` (stereo not given), for which the Potency result in test [1], in test [2], in test [3] and in test [6] was “inactive” in each case. Moreover, the outcome in test [4], in test [5] and in test [7] was inactive.
`Cc1cccc(C)c1OCC(C)N` (stereo not given): the Potency entry in test [1], in test [2] and in test [6] was “inactive” throughout. The result in test [4], in test [5] and in test [8] was inactive.
Turning to `CC(C)C(=O)OCCc1ccccc1`, the Potency result in test [1], in test [2] and in test [6] was “inactive” throughout. Besides, the result in test [4], in test [5], in test [7] and in test [8] was inactive.
Take `CN(CCOc1ccc(NS(C)(=O)=O)cc1)CCc1ccc(NS(C)(=O)=O)cc1`: the Potency entry in test [1], in test [2] and in test [6] was “inactive” throughout. The compound was called inactive in test [4], in test [5], in test [7] and in test [8].
As to `O=C(CCN1CCN(CCO)CC1)N1c2ccccc2Sc2ccc(C(F)(F)F)cc21`, the Potency entry in test [1], in test [2], in test [3] and in test [6] was “inactive” each time. Besides, the call in test [4], in test [5] and in test [7] was inactive.
With `CO[C@@H]1[C@@H](OC(N)=O)[C@@H](O)[C@H](Oc2ccc3c(O)c(NC(=O)c4ccc(O)c(CC=C(C)C)c4)c(=O)oc3c2C)OC1(C)C`, the Potency entry in test [1], in test [2] and in test [6] was “inactive” throughout. Moreover, the result in test [4], in test [5] and in test [8] was inactive.
Take `COP(=O)(OC)OC(c1ccc(Cl)cc1)P(=O)(OC)OC` (stereo not given): the Potency entry in test [1], in test [2] and in test [6] was “inactive” in each case. For the same compound, the outcome in test [4], in test [5], in test [7] and in test [8] was inactive.
Regarding `CC(C)(C)OC(=O)c1ccc(O)cc1`, the Potency result in test [1], in test [2], in test [3] and in test [6] was “inactive” in each case. For the same compound, the call in test [4] and in test [7] was inactive.
On to `O=C1c2ccccc2C(=O)C1c1ccccc1`, for which the Potency entry in test [1], in test [2] and in test [6] was “inactive” each time. Besides, the result in test [4], in test [5], in test [7] and in test [8] was inactive.
`Cc1ccc(S(=O)(=O)O)c(C)c1`: the Potency entry in test [1], in test [2] and in test [6] was “inactive” in each case. Besides, the compound was called inactive in test [4], in test [5], in test [7] and in test [8].
In the case of `COc1ccc(S(=O)(=O)N2c3ccc(Cl)cc3[C@@](O)(c3ccccc3Cl)[C@H]2C(=O)N2CCC[C@@H]2C(N)=O)cc1OC`, the Potency entry in test [1], in test [2] and in test [6] was “inactive” each time. Also, the compound was called inactive in test [4] and in test [5].
As for `CC(=O)Nc1ccc(S(=O)(=O)Nc2ccc([N+](=O)[O-])cc2)cc1`, the Potency in test [1] and in test [6] was 23.7 µM (active) in each case. The Potency entry in test [2] was “inactive”. For the same compound, the call in test [4], in test [5], in test [7] and in test [8] was inactive.
`O=C(O)c1cc(Cl)cc([N+](=O)[O-])c1Cl`: the Potency result in test [1], in test [2], in test [3] and in test [6] was “inactive” each time. Moreover, the call in test [4], in test [5], in test [7] and in test [8] was inactive.
As for `CCOc1cc(NC(C)=O)ccc1C(=O)OC`, the Potency entry in test [1], in test [2] and in test [6] was “inactive” each time. The call in test [4], in test [5], in test [7] and in test [8] was inactive.
In the case of `CCCCCCCCC(=O)Cl`, the Potency entry in test [1], in test [2] and in test [6] was “inactive” throughout. The compound was called inactive in test [4] and in test [5].
On to `CCOC(=O)/C=C/c1ccccc1`, for which the Potency result in test [1], in test [2] and in test [6] was “inactive” each time. Moreover, the compound was classed as inactive in test [4], in test [5], in test [7] and in test [8].
For the compound `CN1C(C)(C)CCCC1(C)C`, the Potency entry in test [1], in test [2] and in test [6] was “inactive” each time. In addition, the compound was called inactive in test [4], in test [5] and in test [8].
Take `COc1cc2c(cc1OC)C(=O)CC2`: the Potency entry in test [1], in test [2], in test [3] and in test [6] was “inactive” in each case. The outcome in test [4], in test [5], in test [7] and in test [8] was inactive.
For the compound `Cc1cccc(OCC(O)CNC(C)(C)C)c1C` (stereo not given), the Potency entry in test [1], in test [3] and in test [6] was “inactive” throughout. Moreover, the Potency in test [2] is 13.3 µM (active). Further, the call in test [4], in test [7] and in test [8] was inactive.
As to `CC(C)(C)c1n[nH]c(=S)n(N)c1=O`, the Potency result in test [1], in test [2] and in test [6] was “inactive” in each case. Besides, the outcome in test [4], in test [5] and in test [7] was inactive.
On to `C=C(C)C(=O)OCCN(CC)CC`, for which the Potency entry in test [1], in test [2], in test [3] and in test [6] was “inactive” each time. Besides, the call in test [4], in test [7] and in test [8] was inactive.
In the case of `O=C1c2ccccc2C(=O)c2cc(S(=O)(=O)O)ccc21`, the Potency result in test [1], in test [2] and in test [6] was “inactive” in each case. In addition, the call in test [4], in test [5], in test [7] and in test [8] was inactive.
Regarding `Cc1cc2cc3c(C)cc(=O)oc3c(C)c2o1`, the Potency result in test [1], in test [2] and in test [6] was “inactive” in each case. Moreover, the result in test [4], in test [5] and in test [7] was inactive.
For `CCC(CC)CO`, the Potency result in test [1], in test [2], in test [3] and in test [6] was “inactive” in each case. The call in test [4], in test [5] and in test [8] was inactive.
`CCNC(=O)C1CC(C)CCC1C(C)C` (stereo not given): the Potency entry in test [1], in test [2] and in test [6] was “inactive” throughout. The outcome in test [4], in test [5], in test [7] and in test [8] was inactive.
Consider `COCCOC(=O)C1=C(C)NC(C)=C(C(=O)OC(C)C)C1c1cccc([N+](=O)[O-])c1` (stereo not given), for which the Potency entry in test [1], in test [2] and in test [6] was “inactive” each time. In addition, the result in test [4], in test [5], in test [7] and in test [8] was inactive.
`Cc1ccc2ccc(Cl)cc2n1`: the Potency result in test [1], in test [2], in test [3] and in test [6] was “inactive” each time. Also, the outcome in test [4] and in test [5] was inactive.
Take `Nc1cccc(O)c1`: the Potency result in test [1], in test [2] and in test [6] was “inactive” each time. In addition, the outcome in test [4], in test [5] and in test [8] was inactive.
Consider `CCOCCOC(=O)/C=C/c1ccc(OC)cc1`, for which the Potency entry in test [1], in test [2] and in test [6] was “inactive” in each case. Moreover, the outcome in test [4], in test [5] and in test [7] was inactive.
Consider `CCCCOC(=O)c1ccccc1`, for which the Potency entry in test [1], in test [2], in test [3] and in test [6] was “inactive” throughout. Moreover, the result in test [4], in test [5] and in test [7] was inactive.
